Casp6 inh – blocks human caspase-6 cleavage activity; 350,000 tested, 0.53% active; P55212; inhibition, % at 12.5 µM; purified caspase-6, Z-VEID-R110 cleavage fluorescence; AID 686996;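 active = mean inhibition across replicates at least about 35%, with every replicate also reaching that limit, limit read from the data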;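 note: 0% = median of neutral control wells and 100% = no fluorescence left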
AF4-AF9 inh – inhibitors of human MLL-AF4/AF9 interaction. 350,000 tested, 0.47% active. inhibition, % at 10 µM. AlphaScreen, biotin-AF4 peptide binding to FLAG-AF9. P42568. AID 651704;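 active = every replicate reaching a set inhibition limit, whatever the replicate mean, cut at about 25% in these data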;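 note: 0% = plate neutral control median and 100% = total signal loss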
RAD54 branch – blocks human RAD54 Holliday junction branch migration; 360,000 tested, 0.14% active; FAM/BHQ fluorescence; Q92698; inhibition, % at 10.4 µM;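 active = mean normalized replicate activity at least 40 and at least half of replicates scoring 40 or more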;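 note: 0% = median of neutral control wells and 100% = median of positive control wells; inhibitors cause a drop in the FAM fluorescence signal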
Target sequence (Q92698 whole entry, looked up): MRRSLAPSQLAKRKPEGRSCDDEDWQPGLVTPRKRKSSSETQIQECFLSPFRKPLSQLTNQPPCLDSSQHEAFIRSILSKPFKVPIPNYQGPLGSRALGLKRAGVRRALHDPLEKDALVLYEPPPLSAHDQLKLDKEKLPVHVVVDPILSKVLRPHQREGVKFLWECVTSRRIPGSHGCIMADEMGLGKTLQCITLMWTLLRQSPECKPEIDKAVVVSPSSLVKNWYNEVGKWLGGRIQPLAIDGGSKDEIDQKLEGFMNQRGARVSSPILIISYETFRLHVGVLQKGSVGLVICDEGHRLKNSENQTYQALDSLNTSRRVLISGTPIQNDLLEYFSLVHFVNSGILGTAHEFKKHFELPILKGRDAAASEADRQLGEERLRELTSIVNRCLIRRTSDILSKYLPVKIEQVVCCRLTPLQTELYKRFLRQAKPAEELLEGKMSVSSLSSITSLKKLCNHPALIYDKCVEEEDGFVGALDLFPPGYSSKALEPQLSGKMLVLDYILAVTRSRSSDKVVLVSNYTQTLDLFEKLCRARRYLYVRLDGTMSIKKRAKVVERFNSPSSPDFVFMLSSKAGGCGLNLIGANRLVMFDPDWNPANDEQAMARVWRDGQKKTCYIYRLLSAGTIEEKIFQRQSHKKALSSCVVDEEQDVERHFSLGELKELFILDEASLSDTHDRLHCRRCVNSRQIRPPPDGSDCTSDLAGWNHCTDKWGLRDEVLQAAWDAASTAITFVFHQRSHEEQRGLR
RAD52 anneal inh – inhibitors of human RAD52 DNA annealing | P43351 | recombinant RAD52 DNA annealing, FRET fluorescence | inhibition, % at 18.7 µM | 360,000 tested, 0.46% active | AID 651710;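 active = every replicate showing at least 50% inhibition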
N-glyco inh – blocks N-linked glycosylation in D54 reporter cells; D54 ERlucT glycosylation luciferase reporter, 24 h; percent of 100 nM tunicamycin response; reporter increase, % at 12.5 µM; 360,000 tested, 0.23% active; AID 588692;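 active = mean luciferase reporter signal, scaled so untreated is 0 and the glycosylation-blocking control 100, at or above a set limit in every replicate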;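 note: luciferase carries N-glycosylation sites so blocking glycosylation raises the light; 0% = median of neutral control wells and 100% = median of 100 nM tunicamycin wells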
* = called active by the depositor; x = no result given. Shown are actives, neighbours in structure and some others; about 1.2% of the full set was active somewhere.

SMILES | Casp6 inh | AF4-AF9 inh | RAD54 branch | RAD52 anneal inh | N-glyco inh
CCN1CCN(S(=O)(=O)c2ccc(Cl)c(C(=O)Nc3nnc(C)s3)c2)CC1 | -3 | -5 | -11 | -13 | 2
COc1ccccc1C#Cc1ccc([C@@H]2[C@@H](CO)N3CCCCN(C(=O)C4CCCC4)C[C@@H]23)cc1 | 1 | -6 | -8 | 27 | x
O=C(/C=C/c1ccccc1Cl)c1ccc(O)cc1 | 7 | 11 | -19 | -10 | 30*
CO[C@H]1CN(C)C(=O)c2ccc(NC(=O)Nc3cc(Cl)cc(Cl)c3)cc2OC[C@@H](C)NC[C@H]1C | x | x | 15 | 64* | x
CCC(=O)N1CC2(CN(Cc3ccccc3Cl)C2)c2c([nH]c3cc(OC)ccc23)[C@H]1CO | 0 | 30* | x | 21 | x
O=C(C=Cc1ccccc1O)c1ccccc1O | 3 | 3 | 1 | 4 | 33*
O=C(CC1CC1)N[C@H]1C[C@@H]2O[C@@H](CO)CC[C@@H]2O[C@@H]1CCc1ccc(C#Cc2ccccc2)cc1 | -2 | -3 | x | 4 | x
CN(C)CC(=O)N1CCCCN2[C@H](CO)[C@H](c3ccc(/C=C/c4ccccc4)cc3)[C@@H]2C1 | 5 | -2 | 16 | 55* | x
O=C(O)c1cc(O)c2c(c1)C(=O)c1cccc(O)c1C2=O | 40* | -16 | -1 | -234 | 4
CC(C)c1ccc(Nc2c([N+](=O)[O-])c(=O)n(C)c3ccccc23)cc1 | -4 | 1 | 15 | -7 | -5
CC(C)[C@H]1CC[C@@H](C)C(C(=O)c2ccccc2)C1=O (some centres undefined) | -6 | 58* | 3 | -9 | 1
CN1CCN(C(=O)C[C@@H]2CC[C@@H]3[C@H](COc4ccc(NC(=O)c5cscn5)cc4C(=O)N3C)O2)CC1 | 1 | -2 | -3 | -5 | x
COc1cc(N=Nc2ccc3ccccc3c2)ccc1O | -4 | 29* | 4 | -17 | -1
CO[C@@H]1CN(C)C(=O)c2ccc(NC(=O)Nc3cccc(Cl)c3)cc2OC[C@H](C)NC[C@@H]1C | -3 | 8 | -4 | 28 | x
CO[C@H]1CN(C)C(=O)c2ccc(NC(C)=O)cc2OC[C@@H](C)N(C(=O)C2CCOCC2)C[C@H]1C | x | -2 | 4 | -1 | x
C[C@@H]1CCCCO[C@@H](CN(C)C(=O)Cc2ccccc2)[C@@H](C)CN([C@H](C)CO)C(=O)c2cc(NC(=O)c3ccncc3)ccc2O1 | -1 | -2 | 1 | 2 | x
Cc1ccc(S(=O)(=O)/N=C2\C=C(Nc3ccc(O)cc3)C(=O)c3ccccc32)cc1 | x | x | -1 | x | -23
Cc1noc(C)c1S(=O)(=O)N(C)C[C@H]1Oc2ccc(NC(=O)NC(C)C)cc2CC(=O)N([C@@H](C)CO)C[C@H]1C | 3 | 1 | 5 | 1 | x
O=C(O)CCCCCNC(=O)/C=C/c1ccco1 | 8 | -3 | -8 | -4 | 2
CCN(CC)Cc1c(C(=O)N/N=C(\C)c2ccncc2)nnn1-c1nonc1N | -2 | 43* | x | -2 | 0
C[C@H](CO)N1C[C@H](C)[C@@H](CN(C)Cc2ccc(-c3ccccc3)cc2)Oc2ccc(NC(=O)NC3CCCCC3)cc2C1=O | 17 | 1 | 2 | 89* | x
CC(=O)NC(c1cc(Cl)c2cccnc2c1O)C(C)C (centres undefined) | x | 11 | -5 | -12 | -12
O=C(c1cccnc1)N1CCCCN2[C@H](C1)[C@H](c1ccc(C#Cc3ccccn3)cc1)[C@@H]2CO | 3 | 25* | -14 | -81 | x
CN(C)CC#Cc1ccc([C@H]2[C@@H](CO)N3CCCCN(C(=O)Nc4ccccc4F)C[C@H]23)cc1 | -1 | 2 | -4 | 70* | x
C[C@@H]1CN([C@@H](C)CO)C(=O)c2cc(N(C)C)ccc2O[C@H]1CN(C)Cc1ccc(-c2ccccc2)cc1 | 0 | 34* | -11 | 7 | x
SMILES | Casp6 inh | AF4-AF9 inh | RAD54 branch | RAD52 anneal inh | N-glyco inh
CN1C(=O)c2cc(NC(=O)C3CCCC3)ccc2OC[C@H]2O[C@@H](CC(=O)NCC(F)(F)F)CC[C@@H]21 | 0 | 0 | -9 | -5 | x
Cc1ccccc1S(=O)(=O)NCC[C@H]1CC[C@@H](NC(=O)C2CCCC2)[C@H](CO)O1 | 0 | 2 | 12 | -5 | x
O=C(Nc1ccc(N2CCCCCC2)cc1)c1ccc[nH]1 | -9 | 34* | -2 | 4 | -8
C=C(C)Cn1c(N(CCO)Cc2ccccc2)nc2c1c(=O)[nH]c(=O)n2C | -2 | -1 | -5 | -18 | 0
O=C1Nc2ccccc2/C1=C/C(=O)c1cccs1 | x | x | 2 | x | 17
C[C@H](CO)N1C[C@H](C)[C@H](CN(C)S(=O)(=O)c2ccc(F)cc2)Oc2ccc(NS(=O)(=O)c3ccccc3)cc2CC1=O | x | x | 2 | x | x
C[C@@H]1CN([C@H](C)CO)C(=O)c2cc(NC(=O)c3ccncc3)ccc2O[C@@H]1CN(C)C(=O)Nc1ccc2c(c1)OCO2 | -2 | -3 | 5 | -6 | x
CN1c2ccc(-c3ccccc3F)cc2[C@H]2[C@H](CCN2S(=O)(=O)c2ccc(F)cc2)[C@H]1CO | x | x | -5 | -14 | x
CN1C(=O)c2cc(NC(=O)Cc3cccs3)ccc2OC[C@H]2O[C@@H](CC(=O)NCCc3ccncc3)CC[C@@H]21 | -2 | -3 | 4 | 12 | x
O=C(Nc1cccc(Cl)c1)c1cccc(N2C(=O)C3CC=CCC3C2=O)c1 (centres undefined) | 35* | 0 | 9 | -10 | -3
CCOC(=O)COc1ccc(Br)cc1/C=C/c1[nH]c(=O)[nH]c(=O)c1[N+](=O)[O-] | 40* | 0 | 5 | -5 | 1
CNC(=S)N1N=C(c2ccc(C)cc2)CC1c1ccc(OC)cc1 (centres undefined) | x | x | 2 | x | -2
Cn1c(=O)cc(SCC(=O)NCCCN2CCOCC2)c2ccccc21 | x | x | -8 | x | x
O=C(Nc1ccccc1)Nc1ncc([N+](=O)[O-])s1 | 7 | 5 | x | -7 | -16
Nc1nc(SCC(=O)NC2CCCCC2)n[nH]1 | 95* | -2 | 0 | -5 | 1
CS(=O)(=O)C1=NSC2=NC(=O)/C(=C\c3cccn3-c3ccccc3Cl)C(=N)N21 | 41* | 3 | x | -94 | 0
CCc1ccc(S(=O)(=O)/N=C2\C=C(Nc3ccc(C(=O)O)cc3)C(=O)c3ccccc32)cc1 | 97* | 28* | 2 | 2 | 4
COC(=O)C[C@H]1CC[C@@H]2[C@H](COc3ccc(NC(=O)c4cnccn4)cc3C(=O)N2C)O1 | 57* | -1 | 3 | -5 | x
C[C@@H]1CCCCO[C@@H](CN(C)C(=O)Nc2cccc3ccccc23)[C@H](C)CN([C@@H](C)CO)C(=O)c2cc(N(C)C)ccc2O1 | -3 | 17 | -11 | 56* | x
CC(=O)N1[C@@H]2Cn3c(ccc(-c4ccccc4)c3=O)[C@H]1[C@@H](C(=O)N1CCCCC1)[C@@H]2CO | 2 | 0 | 6 | 59* | x
O=S(=O)(c1ccccc1)N1CCCCN2[C@H](CO)[C@H](c3ccc(-c4ccccc4F)cc3)[C@H]2C1 | -4 | 1 | 5 | 52* | x
CC1CCCCC1NS(=O)(=O)c1ccc(S(=O)(=O)N2CCN(CCC#N)CC2)cc1 (centres undefined) | 45* | 1 | -8 | -14 | -3
CCn1c2ccccc2c2cc(NC(=O)c3cc(OC)c(OC)c(OC)c3)ccc21 | 0 | -52 | 5 | -8 | 27*
O=C1/C(=C\c2ccco2)CCC/C1=C\c1ccco1 | 74* | 10 | -9 | -79 | 1

High-throughput results as filed in PubChem.
